The record followed here is PubChem BioAssay.

Calls of active or inactive are those of the source. Unless noted, no rule for the calls is given here.

The subject of test [1] is Wnt5a (protein binding on small-molecule microarray). Description: Wnt5a binders on small-molecule microarray, primary screen, biophysical, 635/667 nm fluorescence (AID 1142).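 Also: fluorescence read at 667 nm with signal to noise per printed feature.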 Particulars: 635 nm fluorescence, higher = more signal.
Test [2] is described as follows: cell viability in Huh7 cells, primary screen, cytotoxicity control for HCV replication inhibitor project, CellTiter-Glo luminescence, basal, 48 h (AID 1143).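 Also: Huh7 hepatoma cells carrying a hepatitis C replication reporter with no stimulus; test concentration not given here.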 Particulars: Huh7 HCV replicon, higher = more signal, called active from +8 up or from −8 down. (In general: In ATP-based viability assays light output follows the ATP content of the culture.)
The nature of test [3]: P. aeruginosa biofilm formation inhibitors, primary screen, PAO1 strain, BacTiter-Glo luminescence, LB-PBS (AID 1144). Conditions: 12 h, higher = more signal.
The nature of test [4]: CREB reporter modulators without forskolin, primary screen, cell-based, PC12, CRE-LacZ reporter, unstimulated (AID 1145). Particulars: no forskolin, luminescence, 4.5 h, higher = more signal, called active from +8 up or from −8 down.
Test [5] is described as follows: CREB reporter modulators under forskolin, primary screen, cell-based, PC12, CRE-LacZ reporter, forskolin-stimulated (AID 1146).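 Also: PC12 cells with 6xCRE LacZ reporter stimulated by forskolin 10 µM; beta-galactosidase reporter signal reflecting CREB driven transcription.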 Particulars: luminescence, 4.5 h, higher = more signal, called active from +8 up or from −8 down.
Test [6] concerns the target Streptavidin (Streptomyces avidinii) (UniProt P22629). The test is described as follows: streptavidin binders on small-molecule microarray, primary screen, artefact control for SMM compound annotation, biophysical, 635/667 nm fluorescence (AID 1147).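 Also: signal reflects streptavidin binding to arrayed compounds as a control protein.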 Conditions: streptavidin binding, higher = more signal.
Test [7] in a line: small-molecule binders of probe aInhba, primary screen, biochemical, small-molecule microarray, 635/667 nm fluorescence (AID 1148).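 Also: score merges 667nm spot fluorescence with signal-to-noise for antibody binding to printed compounds.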 Particulars: higher = more signal.
Test [8] deals with Torsin-1A (Homo sapiens) (UniProt O14656). The test is described as follows: torsin A binders from cell lysate, primary screen, small-molecule microarray, wild-type, 635/667 nm (AID 1149). Conditions: COS7 hTOR1A-WT lysate, 635 nm fluorescence, higher = more signal.
Test [9] shares this target. The test is described as follows: small-molecule binders of mutant TOR1A in lysate, primary screen, cell lysate, small-molecule microarray, COS7 lysate, 635/667 nm fluorescence (AID 1150).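 Also: score pools 667 nm emission and signal to noise measuring lysate protein binding.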 Conditions: COS7 hTOR1A mutant lysate, 635 nm fluorescence, higher = more signal.
For test [10], the system named is Sonic hedgehog protein (Shh). The test is described as follows: small-molecule binders of Shh protein, primary screen, biochemical, small-molecule microarray, 635/667 nm fluorescence (AID 1151).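 Also: Shh protein binding to compounds spotted on small-molecule microarray slides; score combines spot fluorescence intensity with signal-to-noise across triplicate slides.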 Particulars: small-molecule microarray binding, 635 nm fluorescence; higher = more signal.
Test [11] can be described thus: E. coli DRC41 culture turbidity changes, primary screen, E. coli filamentation inducer project, strain DRC41, OD650, 48 h (AID 1152).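 Also: E. coli MC1000 strain DRC41 lacking acrAB efflux pump and sulA.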 Conditions: E. coli DRC41 (acrAB sulA), higher = more signal, called active from +8 up or from −8 down.
Test [12] can be described thus: small-molecule binders of probe aLefty1, primary screen, biochemical, small-molecule microarray, 635/667 nm fluorescence (AID 1153).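 Also: score merges spot fluorescence with signal-to-noise ratio from the scanned slide images.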 Particulars: higher = more signal.
Test [13] can be described thus: PSAC antagonists in infected red cells, primary screen, cell-based, P. falciparum Indochina, OD700, 1 h (AID 1154). Conditions: P. falciparum Indochina infected RBC osmotic lysis, higher = more signal, called active from +8 up or from −8 down.
A short description of test [14]: PSAC antagonists in infected red cells, primary screen, cell-based, P. falciparum Indochina, OD700, 2 h (AID 1155).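 Also: lysis reports solute entry through the parasite surface anion channel PSAC; channel blockers reduce lysis of infected cells.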 Conditions: P. falciparum Indochina infected erythrocytes, osmotic lysis OD700; higher = more signal, called active from +8 up or from −8 down.
Test [15] can be described thus: osmotic lysis modulators in infected erythrocytes, primary screen, PSAC antagonist project, cell-based, P. falciparum Indochina, OD700, 3 h (AID 1156). Particulars: higher = more signal, called active from +8 up or from −8 down.
The nature of test [16]: PSAC antagonists in infected red cells, primary screen, cell-based, P. falciparum Indochina, OD700, 18 h (AID 1157). Conditions: P. falciparum Indochina infected erythrocytes, osmotic lysis OD700, 18 h; higher = more signal, called active from +8 up or from −8 down.
Test [17] in a line: modulators of S6 phosphorylation in cells, primary screen, cell-based, A549, cytoblot, luminescence, serum-stimulated (AID 1158).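 Also: serum-stimulated A549 lung adenocarcinoma cells; signal is phosphorylated S6 detected by cytoblot immunostaining with HRP secondary.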 Particulars: A549 phospho-S6 cytoblot, 5 h, higher = more signal.
Test [18] concerns the target NADPH oxidase 2 (Homo sapiens) (UniProt P04839). Description: NOX2-dependent H2O2 signal modulators, primary screen, NOX inhibitor project, cell-based, HEK293-NOX2, PMA-stimulated, Amplex Red fluorescence (AID 1159). Also: test concentration not given here. Conditions: 45 min, higher = more signal, called active from +8 up or from −8 down.
The target in test [19] is NADPH oxidase 4 (Homo sapiens) (UniProt Q9NPH5). Description: NOX4-dependent H2O2 signal modulators, primary screen, NOX inhibitor project, cell-based, HEK293-NOX4, tetracycline-induced, Amplex Red fluorescence (AID 1160). Conditions: 45 min, higher = more signal, called active from +8 up or from −8 down.
Test [20] addresses NADPH oxidase 5 (Homo sapiens) (UniProt Q96PH1). Description: NOX5-dependent H2O2 signal modulators, primary screen, NOX inhibitor project, cell-based, HEK293-NOX5, Amplex Red fluorescence (AID 1161). Particulars: HEK293-NOX5, ionomycin, 45 min, higher = more signal.

Streptavidin (Streptomyces avidinii), sequence (P22629 whole entry, looked up): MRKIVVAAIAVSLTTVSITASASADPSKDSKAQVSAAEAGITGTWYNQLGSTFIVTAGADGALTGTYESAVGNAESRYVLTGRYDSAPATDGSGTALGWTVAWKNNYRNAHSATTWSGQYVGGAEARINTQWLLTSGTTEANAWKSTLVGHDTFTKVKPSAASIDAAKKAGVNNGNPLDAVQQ
NADPH oxidase 2 (Homo sapiens), sequence (P04839 whole entry, looked up): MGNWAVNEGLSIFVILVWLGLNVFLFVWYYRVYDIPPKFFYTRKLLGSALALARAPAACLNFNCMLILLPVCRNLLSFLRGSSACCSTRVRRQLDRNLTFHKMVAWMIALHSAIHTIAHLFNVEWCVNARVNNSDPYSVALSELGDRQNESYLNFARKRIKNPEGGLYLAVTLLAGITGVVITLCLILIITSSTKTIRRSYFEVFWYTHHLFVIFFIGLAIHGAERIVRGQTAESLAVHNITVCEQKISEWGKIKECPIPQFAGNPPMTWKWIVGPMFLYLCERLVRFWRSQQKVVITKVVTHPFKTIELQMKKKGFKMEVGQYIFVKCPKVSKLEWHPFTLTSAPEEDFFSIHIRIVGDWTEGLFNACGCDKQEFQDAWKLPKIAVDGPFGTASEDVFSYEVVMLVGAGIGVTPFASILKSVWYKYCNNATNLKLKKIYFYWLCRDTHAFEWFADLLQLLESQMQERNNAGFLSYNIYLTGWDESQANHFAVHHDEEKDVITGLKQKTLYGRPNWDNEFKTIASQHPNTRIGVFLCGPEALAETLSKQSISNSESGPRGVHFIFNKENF
NADPH oxidase 5 (Homo sapiens), sequence (Q96PH1 whole entry, looked up): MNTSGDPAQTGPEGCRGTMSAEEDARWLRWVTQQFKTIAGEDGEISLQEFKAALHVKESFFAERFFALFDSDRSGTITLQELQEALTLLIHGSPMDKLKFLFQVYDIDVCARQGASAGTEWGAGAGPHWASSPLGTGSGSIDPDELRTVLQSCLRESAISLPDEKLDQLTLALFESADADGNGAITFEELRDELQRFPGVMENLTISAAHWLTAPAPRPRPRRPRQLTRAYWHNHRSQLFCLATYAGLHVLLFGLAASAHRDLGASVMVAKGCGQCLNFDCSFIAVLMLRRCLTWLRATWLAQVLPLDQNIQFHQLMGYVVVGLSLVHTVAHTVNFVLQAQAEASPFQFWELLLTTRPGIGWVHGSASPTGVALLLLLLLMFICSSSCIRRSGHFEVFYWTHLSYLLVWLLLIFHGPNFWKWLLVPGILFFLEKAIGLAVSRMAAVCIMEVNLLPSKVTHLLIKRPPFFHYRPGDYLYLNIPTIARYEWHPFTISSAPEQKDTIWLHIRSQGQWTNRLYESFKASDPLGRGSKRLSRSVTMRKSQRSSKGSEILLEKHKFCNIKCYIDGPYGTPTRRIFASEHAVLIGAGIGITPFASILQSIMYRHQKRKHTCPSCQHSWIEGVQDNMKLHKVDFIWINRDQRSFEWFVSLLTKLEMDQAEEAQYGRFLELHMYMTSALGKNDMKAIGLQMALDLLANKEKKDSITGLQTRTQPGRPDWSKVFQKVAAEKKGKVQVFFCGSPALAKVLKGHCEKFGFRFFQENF
Torsin-1A (Homo sapiens), sequence (O14656 whole entry, looked up): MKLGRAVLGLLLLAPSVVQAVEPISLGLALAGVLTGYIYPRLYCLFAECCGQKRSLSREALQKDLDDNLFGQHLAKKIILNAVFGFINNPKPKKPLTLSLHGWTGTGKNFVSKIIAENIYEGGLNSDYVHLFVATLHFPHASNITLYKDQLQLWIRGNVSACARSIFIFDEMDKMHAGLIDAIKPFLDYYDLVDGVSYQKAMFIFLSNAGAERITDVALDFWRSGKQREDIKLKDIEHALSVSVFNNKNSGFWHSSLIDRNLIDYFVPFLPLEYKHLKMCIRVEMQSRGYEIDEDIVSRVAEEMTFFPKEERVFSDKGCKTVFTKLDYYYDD
NADPH oxidase 4 (Homo sapiens), sequence (Q9NPH5 whole entry, looked up): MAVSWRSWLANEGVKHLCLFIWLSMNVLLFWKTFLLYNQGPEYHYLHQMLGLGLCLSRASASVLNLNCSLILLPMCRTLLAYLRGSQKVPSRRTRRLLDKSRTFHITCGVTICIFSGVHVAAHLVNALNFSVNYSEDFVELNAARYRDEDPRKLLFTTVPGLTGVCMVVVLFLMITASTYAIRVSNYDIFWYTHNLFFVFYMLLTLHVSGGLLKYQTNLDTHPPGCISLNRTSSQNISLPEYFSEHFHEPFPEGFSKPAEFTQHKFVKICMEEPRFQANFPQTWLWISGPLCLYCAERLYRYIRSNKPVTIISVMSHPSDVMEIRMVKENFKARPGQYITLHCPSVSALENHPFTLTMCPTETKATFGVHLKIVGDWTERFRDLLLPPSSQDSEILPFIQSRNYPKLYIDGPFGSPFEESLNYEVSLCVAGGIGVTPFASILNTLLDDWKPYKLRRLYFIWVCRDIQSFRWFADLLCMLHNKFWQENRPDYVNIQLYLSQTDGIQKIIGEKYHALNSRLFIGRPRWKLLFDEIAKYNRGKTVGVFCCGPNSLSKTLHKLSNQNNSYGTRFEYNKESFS

`COc1ccc(C(=O)Nc2cccc(CN3C(=O)[C@@]4(O[C@@H](CC(=O)N5CCC[C@H]5CO)[C@H]([Si](C)(C)c5ccc(OC)cc5)[C@H]4C)c4ccccc43)c2)cc1`: the composite z-score was 0.107 in test [1]; 0.621 in [6]; -0.0454 in test [7]; 0.313 with Torsin-1A (Homo sapiens) [8]; 1.15 with Torsin-1A (Homo sapiens) [9]; 1.26 in test [10]. Moreover, in [12], the composite z-score was -0.06. Besides, the z-score in [2] was -4.18 (inactive); in test [3], -0.601 (inactive); in [4], 1.69 (inactive); in test [5] it was -1.55 (inactive); in test [11], -0.184 (inactive); in test [13], 4.51 (inactive). The z-score in test [14] was 1.32 (inactive); in [15], 0.691 (inactive); in test [16], 0.696 (inactive); in test [17], 1.31; in test [18], 1.24 (inactive); in [19], 0.982 (inactive). The z-score in test [20] was determined as 4.72.

On to `Cc1ccc(S[C@]2(C(=O)NC3CC3)CC(=O)N(C(C)C)[C@@H]2c2ccc(CO)cc2I)cc1`, for which the composite z-score in test [1] was -0.385; in test [6] it was -0.677; in [7], -0.394; with Torsin-1A (Homo sapiens) [8], 0.778; with Torsin-1A (Homo sapiens) [9], 0.652; in [10] it was 0.677. Also, the composite z-score in test [12] was -0.703. Further, the z-score in test [2] is -4.82 (inactive); in test [3], -1.21 (inactive); in [4] it was 0.299 (inactive); in test [5] it was 1.42 (inactive); in [11], 0.839 (inactive); in test [13] it was 5.84 (inactive). Further, the z-score in [14] is -0.558 (inactive); in test [15], 0.927 (inactive); in test [16], -1.31 (inactive); in [17] it was 2.32; in test [18], 0.828 (inactive); in test [19], -1.91 (inactive). For the same compound, the z-score in [20] is -2.33.

For the compound `C=CC[C@@]12N=C(c3ccc(OCCCO)cc3)O[C@@H]1c1ccccc1N(CCC)C2=O`, the composite z-score in test [1] was 0.318; in test [6], -0.0328; in test [7], -0.0185; with Torsin-1A (Homo sapiens) [8], -0.1; with Torsin-1A (Homo sapiens) [9], 0.204; in [10], 1.84. This compound came in with a composite z-score in [12] of 0.568. Moreover, the z-score was -4.06 (inactive) in test [2]; -1.29 (inactive) in test [3]; 0.69 (inactive) in [4]; -0.707 (inactive) in [5]; 1.39 (inactive) in test [11]; 35.3 (active) in [13]. For the same compound, the z-score was 36.6 (active) in test [14]; 1.75 (inactive) in test [15]; 6.24 (inactive) in test [16]; 0.697 in test [17]; -3.4 (inactive) in [18]; -0.215 (inactive) in test [19]. Besides, the z-score in test [20] was -1.75.

As to `C=CCC(OC(C)=O)[C@@H]1[C@@H](N(Cc2cccc3ccccc23)C(=O)Cc2ccc(OC)cc2)c2cc(OCCCO)ccc2N1C(=O)Cc1ccc2ccccc2c1` (stereo not given in full), the composite z-score was -0.0841 in test [1]; 0.175 in test [6]; -0.181 in test [7]; -0.254 with Torsin-1A (Homo sapiens) [8]; -0.41 with Torsin-1A (Homo sapiens) [9]; 0.0227 in test [10]. Moreover, in test [12], the composite z-score is 0.285. Moreover, the z-score was -1.91 (inactive) in test [2]; 0.255 (inactive) in [3]; -0.854 (inactive) in test [4]; 1.38 (inactive) in test [5]; -0.504 (inactive) in [11]; 2.18 (inactive) in test [13]. In addition, the z-score in test [14] was 0.0026 (inactive); in test [15], 1.42 (inactive); in test [16], -0.0843 (inactive); in test [17], 0.909; in test [18], -2.23 (inactive); in test [19], -0.887 (inactive). In [20], the z-score was -1.91.

For `[N-]=[N+]=Nc1ccccc1[C@H]1OC(c2ccc(OCCCO)cc2)=N[C@@]1(Cc1ccccc1)C(=O)NCC(O)CO` (stereo not given in full), the composite z-score was 0.96 in test [1]; 0.211 in test [6]; 0.121 in test [7]; 0.36 in the test with Torsin-1A (Homo sapiens) [8]; 0.807 in the test with Torsin-1A (Homo sapiens) [9]; -1.32 in test [10]. This compound also returned a composite z-score in [12] of 0.425. Besides, the z-score was -2.87 (inactive) in [2]; -0.48 (inactive) in [3]; -1.49 (inactive) in test [4]; -1.2 (inactive) in test [5]; 0.348 (inactive) in test [11]; 33.6 (active) in test [13]. Moreover, the z-score in test [14] is 30.4 (active); in test [15] it was 0.849 (inactive); in test [16], 8.56 (active); in test [17] it was -0.0737; in test [18], -0.455 (inactive); in test [19], 1.67 (inactive). The same compound returned a z-score in test [20] of 1.31.
